Assay results reported in PubChem BioAssay (NCI).
About 83,000 compounds went through this panel and 20% of them were active in at least one assay; those are over-represented in the sample as a whole.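 Compound tested at a single concentration for 48 hours in 96-well plates; a percent growth value below 10 was scored as active.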 Values without a mark were called inactive. Active and inactive are the calls of the source.

tested on: NCI-H226 lung; assay: NCI-60 one-dose screen, 48 h (100 = growth as untreated, 0 = no growth, -100 = all killed); conditions: 10 µM
Method: Growth inhibition of the NCI-H226 human Non-Small Cell Lung tumor cell line is measured as a screen for anti-cancer activity. Cells are grown in 96 well plates and exposed to the test compound for 48 hours. Compounds are tested at a single concentration, which is 10^-5 M for most compounds. The reported endpoint is percent growth (GI% or GIPRCNT), where numbers from 0 - 100% represent growth inhibition, and numbers from -100% - 0 represent cell death. For example, a value of 40 represents 60% growth inhibition. A value of 0 means no net growth occurred over the course of the experiment. A value of -40 indicates 40% of cells at the beginning of the experiment died by the end of the experiment. A value of -100 means all cells are dead at the end of the experiment.
NCI-60 Human Tumor Cell Lines Screen was performed using the standard one-dose NCI protocol, which is described in more detail at https://dtp.cancer.gov/discovery_development/nci-60/default.htm.
Compounds with GIPRCNT values below 10 were considered active. Activity score was based on GIPRCNT using the following formula: […]
Score is 0 for GIPRCNT values of 100 or above, 50 for GIPRCNT values of 0, and 100 for GIPRCNT values of -100.

| Compound | growth |
| --- | --- |
| CCOC(=O)C1=C(Nc2ccccc2)C(=O)OC12C(=O)Nc1ccccc12 (stereo not given) | 115% |
| C=CC[Se]C(=O)c1ccc(C(=O)[Se]CC=C)s1 | -40.1% (active) |
| O=C(/C=C/c1ccc(Cl)cc1)c1nc2ccccc2n1Cc1ccc(Br)cc1 | 57.4% |
| COP(=O)(CC(F)(F)C(F)(F)F)OC | -55.6% (active) |
| COc1ccc(/C=C/C(=O)c2nc3ccccc3n2Cc2ccc(Br)cc2)cc1 | 69.7% |
| CC12OOC(C)(OO1)C2CCC(=O)NCCCNc1ccnc2cc(Cl)ccc12 (stereo not given) | 94% |
| CC[C@]12C=CCN3CC[C@@]4(c5ccc(OC)cc5N(C)[C@H]4[C@@](O)(C(=O)OC)[C@@H]1OC(=O)CCC[P+](c1ccc(F)cc1)(c1ccc(F)cc1)c1ccc(F)cc1)[C@@H]32 | 46.9% |
| COc1cc(OC)c(S(=O)(=O)N(CCCl)CCCl)cc1C(=O)/C=C/c1ccc(C)cc1 | 81.5% |
| CC12OOC(C)(OO1)C2CCC(=O)NCCNc1ccnc2cc(Cl)ccc12 (stereo not given) | 93.7% |
| CC[C@]12C=CCN3CC[C@@]4(c5ccc(OC)cc5N(C)[C@H]4[C@@](O)(C(=O)OC)[C@@H]1OC(=O)CCC[P+](C1CCCCC1)(C1CCCCC1)C1CCCCC1)[C@@H]32 | -20% (active) |
| O=C(/C=C/c1ccco1)c1nc2ccccc2n1Cc1ccc(Br)cc1 | 48.2% |
| COCCOCCOCCOc1ccc(-n2cc(-c3ccc(O[C@H]4O[C@@H]5OC6(C)CC[C@H]7[C@H](C)CC[C@@H]([C@H]4C)[C@@]57OO6)cc3)nn2)cc1 | 79.7% |
| CC[C@]12C=CCN3CC[C@@]4(c5ccc(OC)cc5N(C)[C@H]4[C@@](O)(C(=O)OC)[C@@H]1OC(=O)CCCC[P+](C1CCCCC1)(C1CCCCC1)C1CCCCC1)[C@@H]32 | -22% (active) |
| O=C(/C=C/c1ccc(Cl)cc1Cl)c1nc2ccccc2n1Cc1ccc(Br)cc1 | 55.7% |
| CC12OOC(C)(OO1)C2CCC(=O)OCCNc1ccnc2cc(Cl)ccc12 (stereo not given) | 98% |
| COC(=O)C[C@](O)(CCCC(C)C)C(=O)O[C@H]1C(OC)=C[C@@]23CCCN2CCc2cc4c(cc2[C@@H]13)OCO4 | -12.3% (active) |
| C[C@H]1[C@H](OC(=O)CCC(=O)N(CCCc2cn(-c3ccc(CN4CCOCC4)cc3)nn2)CCNc2ccnc3cc(Cl)ccc23)O[C@@H]2OC3(C)CC[C@H]4[C@H](C)CC[C@@H]1[C@@]24OO3 | 54.1% |
| COCCOCCOCCOc1ccc(-n2cc(CCCN(CCNc3ccnc4cc(Cl)ccc34)C(=O)CCC(=O)O[C@@H]3O[C@@H]4OC5(C)CC[C@H]6[C@H](C)CC[C@@H]([C@H]3C)[C@@]46OO5)nn2)cc1 | 53.5% |
| Cc1ccc2[nH]c(=S)n(-c3ccc(F)cc3)c(=O)c2c1 | 97.6% |
| COC(=O)CCn1c(-c2ccc(-n3cc(-c4ccc(O[C@H]5O[C@@H]6OC7(C)CC[C@H]8[C@H](C)CC[C@@H]([C@H]5C)[C@@]68OO7)cc4)nn3)cc2)nc2ccccc21 | 32.8% |

| Compound | growth |
| --- | --- |
| COc1cc(OC)c(/C=C/C(=O)c2nc3ccccc3n2Cc2ccc(F)cc2)c(OC)c1 | 72.8% |
| CC(C)N=C([Se])NC(=O)c1ccccc1 | -33.5% (active) |
| C#CCCCN(CCNc1ccnc2cc(Cl)ccc12)C(=O)CCC(=O)O[C@@H]1O[C@@H]2OC3(C)CC[C@H]4[C@H](C)CC[C@@H]([C@H]1C)[C@@]24OO3 | 44.9% |
| C[C@H]1[C@H](OC(=O)CCC(=O)Nc2cnccn2)O[C@@H]2OC3(C)CC[C@H]4[C@H](C)CC[C@@H]1[C@@]24OO3 | 74.8% |
| C[C@H]1[C@H](OC(=O)CCC(=O)N(CCCc2cn(-c3ccc([N+](=O)[O-])cc3)nn2)CCNc2ccnc3cc(Cl)ccc23)O[C@@H]2OC3(C)CC[C@H]4[C@H](C)CC[C@@H]1[C@@]24OO3 | 61.6% |
| CC[C@@]12CC(C(=O)OC)=C3Nc4cc5c(cc4[C@@]34CCN(C[C@H]3O[C@H]31)[C@@H]24)[C@@H]1[C@H](O5)[C@@H](O)[C@@]2(CC)CC(C(=O)OC)=C3Nc4cc(OC)ccc4[C@@]34CCN1[C@@H]24 | -4.56% (active) |
| O=C(NCCCCC(c1ccc(F)cc1)c1ccc(F)cc1)Nc1ccc([N+](=O)[O-])c(C(F)(F)F)c1 | 0.603% (active) |
| CC(=O)Oc1ccccc1C(=O)[Se]C(=NC(C)C)NC(C)C | -67.2% (active) |
| Cc1c2oc3c(C)ccc(C(=O)N[C@@H]4C(=O)N[C@H](C(C)C)C(=O)N5CCC[C@H]5C(=O)N(C)CC(=O)N(C)[C@@H](C(C)C)C(=O)OC4C)c3nc-2c(C(=O)N[C@@H]2C(=O)N[C@H](C(C)C)C(=O)N3CC(=O)C[C@H]3C(=O)N(C)CC(=O)N(C)[C@@H](C(C)C)C(=O)OC2C)c(N)c1=O (stereo not given in full) | -4.29% (active) |
| CCOP(=O)(OCC)C(NC(C)=O)C(=O)SCCN (stereo not given) | 106% |
| O=C(/C=C/c1ccccc1)c1nc2ccccc2n1Cc1ccc(F)cc1 | -48.5% (active) |
| O=C(/C=C/c1ccccc1Cl)c1nc2ccccc2n1Cc1ccc(F)cc1 | -75.1% (active) |
| C[C@H]1[C@@H](CC(=O)N[C@@H](Cc2coc3ccccc23)B(O)O)O[C@@H]2OC3(C)CC[C@H]4[C@H](C)CC[C@@H]1[C@@]24OO3 | -28.1% (active) |
| C[C@H]1[C@H](OC(=O)CCC(=O)N(CCCc2cn(-c3ccc(C#N)cc3)nn2)CCNc2ccnc3cc(Cl)ccc23)O[C@@H]2OC3(C)CC[C@H]4[C@H](C)CC[C@@H]1[C@@]24OO3 | 60.3% |
| COc1cc2cc(C(=O)N3C[C@@H](CCl)c4c3cc(OC(=O)N3CCN(C)[C@@H]5CSSC[C@@H]53)c3ccccc43)[nH]c2c(OC)c1OC | -26.1% (active) |
| COc1ccc2cc([C@H](C)C(=O)[Se]CCC#N)ccc2c1 | -49.9% (active) |
| CC[C@]12C=CCN3CC[C@@]4(c5ccc(OC)cc5N(C)[C@H]4[C@@](O)(C(=O)OC)[C@@H]1OC(=O)CCCC[P+](c1ccc(OC)cc1)(c1ccc(OC)cc1)c1ccc(OC)cc1)[C@@H]32 | -63.6% (active) |
| O=C(/C=C/c1ccc(Cl)cc1Cl)c1nc2ccccc2n1Cc1ccc(F)cc1 | 38.7% |
| O=C(/C=C/c1cccc(Br)c1)c1nc2ccccc2n1Cc1ccc(Br)cc1 | -67.7% (active) |
| CC(=C\C(=O)Oc1ccc2c3c1OC1C(O)CCC4(O)C(C2)N(CC2CCC2)CCC314)/C=C1\CCCc2ccccc21 (stereo not given) | 56.3% |
